Compound activity: PubChem, National Center for Advancing Translational Sciences (NCATS)
NS1 inh = qHTS Assay for Inhibitors of Influenza NS1 Protein Function | actives 0.4% (n = 270,000) | AID 2326, 2010 | Potency, µM (titrated, usually from 46.1 µM), without a hit: at the highest dose activity, positive = more growth; also: actives are rising curves; nearly all actives have a fitted effect of over 50% in size
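A cell-based growth assay was used: compounds that relieve NS1-induced slow growth of budding yeast raise OD600. Assay medium was yeast nitrogen base with ammonium sulphate and -URA supplement, pH 6.0, with 2% galactose.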
SARS PLpro yeast = qHTS of Yeast-based Assay for SARS-CoV PLP; S. cerevisiae expressing SARS-CoV PLpro, growth rescue; actives 0.19% (n = 330,000); AID 485353, 2010; Potency, µM (titrated, usually from 32.9 µM), for the others: top-dose activity, positive = growth rescue, most hits filed as activators; also: 0% is about no effect; nearly all actives have a fitted effect of over 55% in size
Pf growth 48h = Primary qHTS for delayed death inhibitors of the malarial parasite plastid, 48 hour incubation. P. falciparum luciferase growth in erythrocytes, 48 h. Potency, µM (top dose mostly 28.7 µM), for inactives: at the highest dose activity change, negative = inhibition, actives largely listed as inhibitors. actives 5.9% (n = 310,000). AID 504832, 2011; active = well fitted inhibition curve with a large enough effect; inconclusive = small, poorly fitted or top-dose-only effect, or another doubt; inactive = no such curve, though single readings can be large or run the other way; also: % is scaled to controls: 0 for no effect and ±100 for the full control effect
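Cell-based growth assay: transgenic P. falciparum expressing firefly luciferase, cultured in red cells within RPMI 1640 containing 0.5% w/v Albumax, 24 mM bicarbonate and gentamycin. A drop in luciferase activity indicates inhibition.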
Pf growth 96h = Primary qHTS for delayed death inhibitors of the malarial parasite plastid, 96 hour incubation | actives 6.9% (n = 320,000) | P. falciparum luciferase reporter growth, 96 h | Potency, µM (top dose mostly 28.7 µM), for the others: top-dose activity change, negative = inhibition, actives largely listed as inhibitors; active = well fitted inhibition curve with a large enough effect; inconclusive = small, poorly fitted or top-dose-only effect, or another doubt; inactive = no such curve, though single readings can be large or run the other way; also: % is scaled to controls: 0 for no effect and ±100 for the full control effect
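Delayed-death screen, second-generation endpoint: infected erythrocytes, 2% hematocrit, 0.05% parasitemia final; 96 hours at 37 C, 5% CO2; luciferase detection reagent; luminescence decrease equals reduced growth.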
RE007 growth inh = qHTS Assay for Inhibitors of the HIV-1 protein Vpr | S. pombe RE007 Vpr strain, BacTiter-Glo ATP luminescence, 24 h | Potency, µM (series often up to 92.2 µM), for the others: top-dose activity change, negative = less growth, usual class: inhibitors | actives 0.21% (n = 360,000) | AID 651644, 2012; active = well fitted falling curve with a large enough effect; inconclusive = small, poorly fitted or top-dose-only effect; inactive = no such curve, though single readings can be large or run the other way; also: % is scaled to controls: 0 for no effect and ±100 for the full control effect; nearly all actives have a fitted effect of over 50% in size
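Fission yeast RE007 carrying one integrated HIV-1 vpr copy, seeded at OD 0.01 in PMG+AL medium with 23 nL pinned compound. Grown 24 h at 30 degrees; viability read by BacTiter-Glo luminescence after 5 min.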
The depositor's hits bear a star; i = inactive; ? = inconclusive; · = no result shown; [ ] = another dose, or the depositor's remark. Most compounds without a hit are left out; they make up all but 9.5% or so of the library. Unless noted, calls follow the shape of the full dose curve. Potency is read from the fitted curve at half-maximal effect.

SMILES | NS1 inh | SARS PLpro yeast | Pf growth 48h | Pf growth 96h | RE007 growth inh
CCN(CC)C(=O)c1[nH]cnc1C(=O)NCc1ccccc1 | · | 1.4% | · | · | 3.8%
CCOC(=O)N=Nc1c2ccccc2c2nc3no[nH]c3nc12 | · | -33.2% | 1.04µM* | 18.6% | 5.01µM*
Brc1ccc(N=Nc2ccc3ccccc3n2)cc1 | -2.6% | -0.9% | 0.329µM* | ? | -1.4%
CCc1ccc(NC(=O)CSc2nc3ccccc3nc2N2CCCC2)cc1 | ? | ? | -9.8% | 2.62µM* | -10.7%
CCOC(=O)c1cc(-c2ccc(C#N)cc2)nc2c1c(C)nn2CCC#N | -0.4% | 2.7% | ? | · | 10.6%
COc1ccc(OC)c(C=NNC(=O)c2ccccc2NS(=O)(=O)c2cccs2)c1 | · | -1.9% | · | · | -5.9%
CC(C)Cc1nnc(NC(=O)CCC(=O)N2CCN(c3ccccc3F)CC2)s1 | -8.0% | -8.5% | 13.3% | -0.2% | -7.2%
CCc1nn(-c2ccccc2)c2c1-c1cc(OC)c(OC)cc1C1(N2)C(=O)Nc2ccccc21 (stereo unspecified) | 28.0% | 3.7% | · | 2.62µM* | -2.2%
COc1c(N2CCN(C(=S)Nc3ccc(F)cc3)C(C)C2)c(F)cc2c(=O)c(C(=O)O)cn(C3CC3)c12 (stereo unspecified) | -4.5% | 0.5% | ? | ? | -9.1%
CCOP(=O)(OCC)c1nc(-c2ccc(Br)cc2)oc1N1CCCCC1 | 4.8% | -2.5% | 10.4µM* | -11.3% | 22.4%
CCOP(=O)(OCC)C(NC(=O)Nc1ccc(Cl)cc1)c1ccccc1 (stereo unspecified) | 4.0% | 17.3% | ? | -16.5% | -22.3%
C=CC[n+]1cccc(-c2cc3ccc(C)cc3[nH]2)c1 | 0.4% | 0.6% | ? | 5.22µM* | ?
CC[C@@]12C(=O)N(c3ccc(C)cc3)C(=O)N1[C@H](c1ccc(Br)cc1)[C@@H]1C(=O)N(C(C)(C)C)C(=O)[C@@H]12 | 5.1% | 9.4% | ? | ? | 0.1%
COC(=O)c1sc(NC(=O)C2c3ccccc3Oc3ccccc32)c(C(=O)OC)c1C | 12.7% | 1.7% | 1.65µM* | 10.4µM* | 12.2%
CN(C)CCCNc1c2c(nc3ccccc13)CCC2 | -1.4% | 1.3% | 10.4µM* | 1.7% | 1.4%
Cc1cc(OCCN2CCC(Cc3ccccc3)CC2)ccc1[N+](=O)[O-] | -84.2% | -18.7% | 2.1% | -1.7% | -20.9%
Cc1nnc(NC(=O)C(C)Sc2nnc(CNC(=O)c3ccccc3F)n2C)s1 (stereo unspecified) | · | 12.9% | -7.9% | ? | 49.5%
CN(C)CCCNc1nc(-c2ccc(Cl)cc2)nc2ccccc12 | 28.6% | 4.1% | 10.4µM* | 63.4% | 6.2%
Cc1ccc2oc(=O)c3cc(C(=O)NCCCN4CCc5ccccc5C4)sc3c2c1 | -3.0% | -4.4% | -16.9% | 11.7µM* | -3.5%
CCN(CC)CCCNC(=S)N1CCN(c2nc(-c3ccccc3)cs2)CC1 | 26.7% | 1.2% | ? | 44.3% | -25.9%
CSc1ccc(CN2CCC(C(=O)NCc3ccc(C)cc3)CC2)cc1 | -2.1% | 0.4% | -0.6% | i | -27.8%
CN(C)CCC=C1c2ccccc2C(C)(C)c2ccccc21 | · | · | ? | 6.75µM* | ·
O=C1c2ccccc2C(=O)c2c1ccc(C(=O)N1CCCCC1)c2NCCO | -6.4% | 5.2% | -4.1% | 14.6% | -1.9%
O=[N+]([O-])C(/C=C(/Cl)[N+](=O)[O-])=C(N1CCCCC1)N1CCCCC1 | -0.3% | -1.2% | 8.28µM* | 5.22µM* | 0.5%
C=CCSc1nc2c(c(C3CC=CCC3)c1C#N)CCC2 (stereo unspecified) | -5.1% | -27.7% | ? | 8.28µM* | -12.8%
CNC(=O)c1cc(C(=O)c2ccc(F)cc2C(F)(F)F)c[nH]1 | -0.6% | 1.5% | -7.9%[0.00184 µM] | 4.7% | -12.4%
COc1ccc(S(=O)(=O)NCc2ccco2)cc1-c1nnc2c3ccccc3c(C)nn12 | -3.6% | 2.4% | 11.7µM* | ? | 51.2%
